Among the data in PubChem BioAssay (NCATS) are outcome values, retold here.

Each structure is given as a SMILES string. Results filed as inconclusive are left out. The source made the active and inactive calls. The call rests on the fitted dose curve.

For this assay, the target named is Peroxisome proliferator-activated receptor delta (Homo sapiens) (UniProt Q03181). Put plainly: qHTS assay for small molecule agonists of peroxisome proliferator-activated receptor delta signaling (AID 588534). The settings on record: HEK293T PPARdelta-UAS-bla, beta-lactamase ratio, 18 h; series mostly up to 76.7 µM. The source says: NIH Chemical Genomics Center [NCGC] U.S. Environmental Protection Agency [EPA] National Institutes of Environmental Health Sciences [NIEHS] National Toxicology Program [NTP] NCGC Assay Overview The Peroxisome proliferator-activated receptors (PPARs) are lipid-activated transcription factors of the nuclear receptor superfamily with three distinct subtypes namely PPAR alpha, PPAR delta (also called PPAR beta) and PPAR gamma. All these subtypes heterodimerizes with Retinoid X receptor (RXR) and have different physiological functions. […] This role of PPAR delta implicates the potential use of its ligands in the treatment of metabolic disorders.
Peroxisome proliferator-activated receptor delta (Homo sapiens), sequence (Q03181 whole entry, looked up): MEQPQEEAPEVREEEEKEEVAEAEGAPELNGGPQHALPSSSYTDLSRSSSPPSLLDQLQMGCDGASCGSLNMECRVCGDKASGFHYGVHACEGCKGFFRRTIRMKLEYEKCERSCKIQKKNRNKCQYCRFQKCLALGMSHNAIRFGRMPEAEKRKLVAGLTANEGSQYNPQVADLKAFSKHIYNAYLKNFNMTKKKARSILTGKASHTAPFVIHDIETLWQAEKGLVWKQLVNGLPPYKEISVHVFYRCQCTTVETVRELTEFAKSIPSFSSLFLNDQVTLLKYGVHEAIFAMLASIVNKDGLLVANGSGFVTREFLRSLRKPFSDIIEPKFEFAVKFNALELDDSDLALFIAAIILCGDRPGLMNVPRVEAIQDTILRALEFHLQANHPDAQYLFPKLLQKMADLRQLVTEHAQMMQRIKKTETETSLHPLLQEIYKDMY
Compounds were screened in a titration series in 1536-well format. […] Concentration-response titration points for each compound were fitted to the Hill equation yielding concentrations of half-maximal stimulation (EC50) and maximal response (efficacy) values. qHTS protocol for PPAR-delta beta-lactamase assay in agonist mode [Step] [Parameter] [Value] [Description] 1. Reagent; 6 uL; 4000 cells/well 2. Incubation; 37 C for 5 hrs 3. Compounds; 23 nL; 0.59 nM to 92 uM 4. […] Incubation; 37 C for 18 hrs 6. Detection reagent; 1 uL of CCF4-dye 7. Incubation; RT for 2 hrs 8. Detection; Fluorescence; Envision plate reader
In general terms: qHTS replaces the single test concentration by a dilution series.
In the case of `Nc1ccc(F)cc1F`, the outcome was inactive.

In the case of `Cc1cc(Cl)ccc1OC(C)C(=O)O` (stereo not given), the outcome was inactive.

In the case of `NC(=O)c1ccc([N+](=O)[O-])cc1`, the outcome was inactive.

`Nc1ccccc1[N+](=O)[O-]`: the result was inactive.

Turning to `Cc1ccn2nc(S(=O)(=O)Nc3c(F)cccc3F)nc2n1`, the outcome was inactive.

For the compound `CC(=O)Nc1cccc(N)c1`, the outcome was inactive.

Turning to `O=C(O)c1ccccc1[N+](=O)[O-]`, the result was inactive.

For `O=c1[nH]c2ccccc2c(=O)o1`, the result was inactive.

For `Nc1ccc(Cl)cc1Cl`, the result was inactive.

As for `C1CCOC1`, the result was inactive.

For `CS(=O)(=O)c1cc(C(F)(F)F)ccc1C(=O)c1cnoc1C1CC1`, the outcome was inactive.

Consider `O=[N+]([O-])c1ccccc1CCO`, for which the outcome was inactive.

For the compound `Nc1ccc(N=Nc2ccccc2)c(N)c1`, the outcome was inactive.

As to `Cc1ccc(C)c([N+](=O)[O-])c1`, the outcome was inactive.

In the case of `CCC(C)=O`, the result was inactive.

In the case of `Cc1ccccc1`, the result was inactive.

In the case of `CCCCOCC(C)OCC(C)O` (stereo not given), the outcome was inactive.

On to `CNC(=O)Oc1cc(C)c(SC)c(C)c1`, for which the result was inactive.

As to `O=C(O)c1ccccc1C(=O)O`, the outcome was inactive.

Turning to `CC(=O)c1cccc([N+](=O)[O-])c1`, the result was inactive.

As to `Clc1ccc([C@@]2(Cn3cncn3)C[C@@H](Br)CO2)c(Cl)c1`, the outcome was inactive.

Turning to `[CH3][Sn]([Cl])([Cl])[Cl]`, the result was inactive.

Turning to `O=C(Cl)c1cccc(C(=O)Cl)c1`, the outcome was inactive.

As to `CC(C)(C)C(=O)[C@H](Oc1ccc(Cl)cc1)n1cncn1`, the result was inactive.

With `Clc1ccc([C@]2(Cn3cncn3)C[C@H](Br)CO2)c(Cl)c1`, the outcome was inactive.

As for `O=C(O)CN(CCO)CCN(CC(=O)O)CC(=O)O`, the result was inactive.

With `CC1(C)C(=O)N(Br)C(=O)N1Cl`, the outcome was inactive.

In the case of `CC(=O)Nc1ccc(C)cc1`, the outcome was inactive.

Regarding `Cc1cc(Cl)ccc1O[C@H](C)C(=O)O`, the result was inactive.

As to `CC(C)C=O`, the outcome was inactive.

For `CC(C)C(=O)OCC(C)(C)C(OC(=O)C(C)C)C(C)C` (stereo not given), the outcome was inactive.

For the compound `O=C(O)C1C(C(=O)O)C2(Cl)C(Cl)=C(Cl)C1(Cl)C2(Cl)Cl` (stereo not given), the result was inactive.

Consider `Cc1ccc([N+](=O)[O-])c(N)c1`, for which the outcome was inactive.

Regarding `OCCOCCOCCOCCO`, the result was inactive.

As to `CCc1c(C(=O)O)c(=O)cnn1-c1ccc(Cl)cc1`, the outcome was inactive.

On to `Cc1ccc(N=Nc2c(O)ccc3ccccc23)c(C)c1`, for which the result was inactive.

On to `Cc1cc(C)cc(N)c1`, for which the outcome was inactive.

With `COC(=O)C1CCC(C(=O)OC)CC1` (stereo not given), the outcome was inactive.

For `CC(C)[C@@H]1CC[C@@H](C)C[C@H]1O`, the outcome was inactive.

Regarding `CCNc1nc(NC(C)C)nc(OC)n1`, the result was inactive.
